Bioassay records from PubChem BioAssay.
JMJD2A Tudor inh = qHTS Assay for Inhibitors of JMJD2A-Tudor Domain; hit rate 4.4% among 390,000; AID 504339, 2011; AlphaScreen JMJD2A-Tudor / H3K4me3 peptide binding; Potency, µM (series often up to 114 µM), without a hit: at the top dose activity change, negative = inhibition, most hits filed as inhibitors; Lysine-specific demethylase 4A (Homo sapiens), O75164; note: % is set by controls: 0 for no effect and ±100 for the full control effect; nearly all actives have a fitted effect of over 50% in size
Target sequence (O75164 whole entry, looked up, the tested form may be a part): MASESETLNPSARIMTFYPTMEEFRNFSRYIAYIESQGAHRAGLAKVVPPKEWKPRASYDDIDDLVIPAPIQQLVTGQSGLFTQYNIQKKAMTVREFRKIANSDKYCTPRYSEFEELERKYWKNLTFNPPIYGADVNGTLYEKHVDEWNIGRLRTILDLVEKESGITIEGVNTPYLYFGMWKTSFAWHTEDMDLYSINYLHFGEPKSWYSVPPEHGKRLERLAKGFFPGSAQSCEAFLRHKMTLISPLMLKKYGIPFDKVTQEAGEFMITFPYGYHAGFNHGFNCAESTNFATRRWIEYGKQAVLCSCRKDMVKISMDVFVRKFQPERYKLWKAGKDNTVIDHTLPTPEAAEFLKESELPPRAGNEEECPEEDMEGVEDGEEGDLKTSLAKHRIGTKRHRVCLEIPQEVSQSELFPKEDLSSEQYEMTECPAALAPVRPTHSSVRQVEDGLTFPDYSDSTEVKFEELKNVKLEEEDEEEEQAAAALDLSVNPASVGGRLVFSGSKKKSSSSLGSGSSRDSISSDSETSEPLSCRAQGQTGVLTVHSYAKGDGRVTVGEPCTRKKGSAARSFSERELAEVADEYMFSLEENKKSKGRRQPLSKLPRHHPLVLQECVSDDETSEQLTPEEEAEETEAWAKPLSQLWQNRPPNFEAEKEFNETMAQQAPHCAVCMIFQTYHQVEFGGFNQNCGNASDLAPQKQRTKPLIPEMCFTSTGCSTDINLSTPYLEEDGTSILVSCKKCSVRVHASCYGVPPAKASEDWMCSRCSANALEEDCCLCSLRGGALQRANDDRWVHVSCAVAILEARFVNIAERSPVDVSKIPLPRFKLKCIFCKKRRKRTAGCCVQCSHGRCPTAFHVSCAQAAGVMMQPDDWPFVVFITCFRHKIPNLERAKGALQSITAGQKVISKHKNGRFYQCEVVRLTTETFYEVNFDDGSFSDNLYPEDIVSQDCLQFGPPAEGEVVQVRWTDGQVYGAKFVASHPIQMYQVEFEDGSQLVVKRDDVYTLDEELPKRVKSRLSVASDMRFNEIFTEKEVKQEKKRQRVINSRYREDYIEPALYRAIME
HP1b chromo inh = HTS for Inhibitors of HP1-beta Chromodomain Interactions with Methylated Histone Tails | Potency, µM (top dose mostly 114 µM), inactives show at the top dose activity change, negative = inhibition, usual class: inhibitors | hit rate 0.56% among 390,000 | AID 540317, 2011 | AlphaScreen HP1-beta / biotin-H3K9me3 peptide binding; note: nearly all actives have a fitted effect of over 70% in size
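HP1-beta protein (50 nM final) preincubated 30 min at room temperature with biotinylated H3(1-18)K9me3 peptide (50 nM) in PBS pH 7.4, 0.01% Tween-20, then compound added for 30 min. AlphaScreen streptavidin donor/nickel chelate acceptor beads (10 ug/mL final), 30 min dark, luminescence read.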
BAZ2B inh = qHTS Assay for Inhibitors of BAZ2B; Bromodomain adjacent to zinc finger domain protein 2B (Homo sapiens), Q9UIF8; AlphaScreen BAZ2B-H3K14Ac peptide displacement; Potency, µM (top dose mostly 114 µM), inactives show at the highest dose activity change, negative = inhibition, hits mostly inhibitors; hit rate 4.4% among 360,000; AID 504333, 2011; note: % is set by controls: 0 for no effect and ±100 for the full control effect; nearly all actives have a fitted effect of over 60% in size
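Complex of BAZ2B and biotin-H3K14Ac (50 nM apiece) forms over 30 min at RT, then faces library compounds up to 110 uM for another 30 min; AlphaScreen beads added, 20 min dark incubation, luminescence read.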
G9a block = qHTS Assay for Inhibitors of Histone Lysine Methyltransferase G9a; AID 504332, 2011; G9a H3K9 monomethylation, AlphaScreen, 2 h; hit rate 8.8% among 350,000; Histone-lysine N-methyltransferase EHMT2 (Homo sapiens), Q96KQ7; Potency, µM (top dose mostly 102 µM), without a hit: at the top dose activity, negative = inhibition, hits mostly inhibitors; note: % is set by controls: 0 for no effect and ±100 for the full control effect; nearly all actives have a fitted effect of over 75% in size
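Using a bead-based AlphaScreen, monomethylated H3K9 product from 2 h room-temperature reactions (G9a 20 nM, peptide 500 nM, SAM 20 uM) was detected with 0.5 ug/mL rabbit anti-H3K9me1 antibody.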
GLS inhibitor = qHTS for Inhibitors of Glutaminase (GLS); Glutaminase kidney isoform, mitochondrial (Homo sapiens), O94925; GLS enzymatic activity, qHTS titration; Potency, µM (titrated, usually from 45.5 µM), inactives show at the highest dose activity change, negative = inhibition, hits mostly inhibitors; hit rate 0.21% among 410,000; AID 624170, 2012; note: % is set by controls: 0 for no effect and ±100 for the full control effect
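Read-out is an Amplex red fluorescence increase coupled through glutamate oxidase and HRP, measured before and after 30 min room-temperature incubation. hKGA is in 45 mM KH2PO4 (pH 8.2) with 0.02% Tween-20; glutamine added as 1mM solution.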
Starred values were filed as active, the others as inactive; [ ] = remark or other dose. This is a sample that favours compounds with a hit; in the whole collection about 10% have one here. Calls come from the whole dose curve; as a rule, active = well fitted curve in the direction sought with a large enough effect; inconclusive = small, poorly fitted or top-dose-only effect, or another doubt; inactive = no such curve, though single readings can be large; an effect the other way counts as inactive or inconclusive. Potency is the fitted concentration of half-maximal effect.

What do the screens show for `CC(C)(C)NS(=O)(=O)c1ccc2[nH]c3c(c2c1)CCCCC3`?
JMJD2A Tudor inh: inconclusive; HP1b chromo inh: inconclusive; BAZ2B inh: 45µM*; G9a block: 71µM*; GLS inhibitor: 10%

How did COc1ccc(NC(=O)COC(=O)c2ccc(-n3cnnn3)cc2)cc1Cl do in these assays?
JMJD2A Tudor inh: -11%; HP1b chromo inh: 19%; BAZ2B inh: 3%; G9a block: 40µM*; GLS inhibitor: -12%

How did Cc1ccc(OCC(=O)c2c(O)c3ccccc3oc2=O)cc1C do in these assays?
JMJD2A Tudor inh: 40µM*; HP1b chromo inh: 16%; BAZ2B inh: inconclusive; G9a block: 12%[12.7 µM]; GLS inhibitor: 15%

What do the screens show for `Cc1ccc(NC(=O)Cn2c(CCC(=O)O)ccc2-c2cccs2)cc1Cl`?
JMJD2A Tudor inh: inconclusive; HP1b chromo inh: 14%; BAZ2B inh: inconclusive; G9a block: 45µM*; GLS inhibitor: 12%

What do the screens show for `Nc1c(C(=O)NCc2ccc(Cl)cc2)sc2nc3c(c(C(F)(F)F)c12)CCC3`?
JMJD2A Tudor inh: 21%; HP1b chromo inh: 72%; BAZ2B inh: 4%; G9a block: 45µM*; GLS inhibitor: 1%

Results for O=C(c1ccc(C(=O)N2CCN(c3ccccc3F)CC2)nc1)N1CCN(c2ccccc2F)CC1 ?
JMJD2A Tudor inh: 79µM*; HP1b chromo inh: 10%; BAZ2B inh: -16%; G9a block: inconclusive; GLS inhibitor: -9%

What do the screens show for `COC(=O)C1=C(N)Oc2cc(N(C)C)ccc2C1c1ccccc1OC` (stereo not drawn)?
JMJD2A Tudor inh: 50µM*; HP1b chromo inh: inconclusive; BAZ2B inh: 40µM*; G9a block: 32µM*; GLS inhibitor: 11%

What do the screens show for `CN(N)c1ccc2c(C(F)(F)F)cc(C(F)(F)F)nc2n1`?
JMJD2A Tudor inh: inconclusive; HP1b chromo inh: -15%; BAZ2B inh: inconclusive; G9a block: 35%; GLS inhibitor: -20%

How did Cc1ccc2nc(N3C(=O)C(O)=C(C(=O)c4ccc(C)o4)C3c3cccc(O)c3)sc2c1 (stereo not drawn) do in these assays?
JMJD2A Tudor inh: inconclusive; HP1b chromo inh: -10%; BAZ2B inh: inconclusive; G9a block: 32µM*; GLS inhibitor: -5%

Results for CCOC(=O)C1CCN(C(=O)c2cc3cc4ccc(C)cc4nc3o2)CC1 ?
JMJD2A Tudor inh: -13%; HP1b chromo inh: 39%; BAZ2B inh: -9%; G9a block: 79µM*; GLS inhibitor: 2%

How did OCCNC(=S)Nc1ccc2nsnc2c1 do in these assays?
JMJD2A Tudor inh: -11%; HP1b chromo inh: 40%; BAZ2B inh: -5%; G9a block: 35µM*; GLS inhibitor: 18%

Results for O=C(Nc1ccccn1)c1ccc([N+](=O)[O-])o1 ?
JMJD2A Tudor inh: -5%; HP1b chromo inh: 29%; BAZ2B inh: 10%; G9a block: 17%[59 µM]; GLS inhibitor: -14%

How did CCCC(=O)Nc1nc(C)c(-c2csc(Nc3ccccc3OC)n2)s1 do in these assays?
JMJD2A Tudor inh: inconclusive; HP1b chromo inh: -11%; BAZ2B inh: inconclusive; G9a block: inconclusive; GLS inhibitor: 11%

Results for Cc1ccc(F)cc1C(=O)N1CCCCC1c1cc(C(=O)Nc2ccccc2)no1 (stereo not drawn) ?
GLS inhibitor: -5%

How did CCN1CCN(c2cc(C)c3cc(NC(=S)N(CC)CC)ccc3n2)CC1 do in these assays?
JMJD2A Tudor inh: inconclusive; HP1b chromo inh: 1%[57 µM]; BAZ2B inh: inconclusive; G9a block: 35µM*; GLS inhibitor: 57%

What do the screens show for `N#Cc1c(-c2ccccc2Cl)cc(-c2ccccc2)[nH]c1=S`?
BAZ2B inh: -12%; G9a block: 24%[59 µM]

Results for CCOC(=O)c1c(NC(=O)COc2ncnc3ccccc23)sc(C)c1C ?
JMJD2A Tudor inh: -17%; HP1b chromo inh: 24%; BAZ2B inh: 4%; G9a block: 11%[59 µM]; GLS inhibitor: 10%

How did O=S(=O)(c1ccc2ccccc2c1)n1nc(-c2ccco2)nc1NCc1cccc(Cl)c1 do in these assays?
JMJD2A Tudor inh: -20%; HP1b chromo inh: 23%; BAZ2B inh: inconclusive; G9a block: -33%[59 µM]; GLS inhibitor: 5%

What do the screens show for `COc1cc(OC)c(OC)cc1CN1CCc2nc(N3CCN(C)CC3)ncc2C1`?
JMJD2A Tudor inh: inconclusive; HP1b chromo inh: 21%; BAZ2B inh: inconclusive; G9a block: -2%[12.7 µM]; GLS inhibitor: 15%
